This is a sample that favours compounds with a hit; in the whole collection about 6.6% have one here.
BoNT-A LC inh2 = BoNT A light chain protease inhibition; multiplex microsphere protease substrate cleavage, flow cytometry; inhibition, % at 10 µM; 0.17% of 360,000 active; AID 588499; also: plate controls were buffer without enzyme for full effect and enzyme alone for no effect
Mtb FBA inh = Mtb fructose-bisphosphate aldolase inhibition; inhibition, % at 1 µM; 2.3% of 360,000 active; P9WQA3; purified M. tuberculosis FBA, fluorescence read-out; in the data active = inhibition above about 27%;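 also: 0% = vehicle and 100% = reference inhibitor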
GDH-TPI inh = counter-screen for M. tuberculosis FBA inhibitors: GDH-TPI coupled enzymes. GDH-TPI coupled enzyme counterscreen, NADH absorbance. inhibition, % at 4.8 µM. 1.2% of 360,000 active. AID 588335; in the data active = inhibition above about 30%;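 also: 0% = DMSO wells and 100% = wells lacking the enzyme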
Anthrax LF inh2 = blocks Bacillus anthracis lethal factor protease | P15917 | multiplex microsphere protease cleavage assay, LF | inhibition, % at 10 µM | 0.12% of 360,000 active; also: plate controls were buffer without enzyme for full effect and enzyme alone for no effect
Target sequence (P15917 whole entry, looked up): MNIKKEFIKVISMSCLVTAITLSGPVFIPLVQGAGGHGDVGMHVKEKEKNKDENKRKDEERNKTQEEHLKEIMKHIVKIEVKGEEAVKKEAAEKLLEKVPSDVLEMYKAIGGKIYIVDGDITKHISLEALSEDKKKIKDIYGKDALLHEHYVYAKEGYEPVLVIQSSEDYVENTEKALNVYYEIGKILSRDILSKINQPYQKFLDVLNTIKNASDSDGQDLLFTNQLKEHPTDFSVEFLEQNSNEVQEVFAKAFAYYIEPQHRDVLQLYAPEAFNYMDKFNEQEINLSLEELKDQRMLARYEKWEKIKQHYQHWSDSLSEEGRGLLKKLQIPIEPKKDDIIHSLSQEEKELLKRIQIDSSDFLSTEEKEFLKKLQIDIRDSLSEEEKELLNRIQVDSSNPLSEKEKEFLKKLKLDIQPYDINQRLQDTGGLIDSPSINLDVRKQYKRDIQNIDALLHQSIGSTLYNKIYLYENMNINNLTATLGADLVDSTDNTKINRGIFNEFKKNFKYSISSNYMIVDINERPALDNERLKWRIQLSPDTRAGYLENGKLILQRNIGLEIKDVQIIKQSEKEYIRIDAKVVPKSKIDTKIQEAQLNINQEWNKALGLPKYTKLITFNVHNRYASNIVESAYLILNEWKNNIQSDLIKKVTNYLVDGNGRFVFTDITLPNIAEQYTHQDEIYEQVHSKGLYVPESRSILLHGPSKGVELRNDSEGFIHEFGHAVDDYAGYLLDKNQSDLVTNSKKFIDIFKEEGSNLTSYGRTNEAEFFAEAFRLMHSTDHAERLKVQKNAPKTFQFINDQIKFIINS
Bead autofluor = compound fluorescence in toxin protease inhibitor counterscreen; compound autofluorescence counterscreen, microsphere flow cytometry; hits give high values; fluorescence intensity (no concentration beside the values); 3.1% of 360,000 active; AID 624483; in the data active = fluorescence intensity above about 16000; inconclusive = no clear call, values can overlap the other calls
BoNT F protease = inhibitors of Botulinum neurotoxin F light chain protease; AID 588497; inhibition, % at 10 µM; 0.22% of 360,000 active; Multiplex microsphere protease cleavage assay, flow cytometry; in the data active = inhibition above about 35%, passing the limit was not always enough; inconclusive = no clear call, values can overlap the other calls; also: plate controls were buffer without enzyme for full effect and enzyme alone for no effect
The depositor's hits bear a star; ? = inconclusive; . = no result shown; + = active, no number. Rule as the data show it, unless noted: active = inhibition above about 30%; inconclusive = no clear call, values can overlap the other calls; inactive = below that.

SMILES	BoNT-A LC inh2	Mtb FBA inh	GDH-TPI inh	Anthrax LF inh2	Bead autofluor	BoNT F protease
CC1CCCCN1S(=O)(=O)Cc1ccccc1Cl (stereo not drawn)	3	-1	4	2	3627	?
Cc1ccc2nc(NC(=O)/C=C/c3ccc4c(c3)OCO4)sc2c1	-2	3	4	-2	7216	-8
Cc1ccc(NC(=O)/C=C/c2ccco2)nc1	0	0	32*	2	2413	3
O=C(O)Cn1nc(-c2ccccc2)ccc1=O	2	1	7	-11	3875	31
Cn1c(=O)n(-c2cccc(Cl)c2)c(=O)c2c3c(sc21)COC(C)(C)C3	-3	-1	15	-1	17764*	-5
Cc1ccc(NC(=O)Cc2nc(COC(=O)Cc3cccc(C(F)(F)F)c3)cs2)cc1	9	2	4	0	?	16
COC(=O)COc1cc(Br)c(/C=C2/SC(=O)N(CC(=O)N3CCCC3)C2=O)cc1OC	0	0	29	1	4231	-22
Cc1ccccc1/C=C/c1cccc[n+]1C	2	-1	20	-1	3747	?
CC1(C)N=C(c2ccc(Cl)cc2Cl)C(=O)N1	3	-2	-4	2	22553*	2
CC(=O)NCCn1c(SCc2ccc(C)cc2C)nc2ccccc2c1=O	-2	0	8	-2	23483*	-1
Nc1c(C(=O)N2CCOCC2)sc(=S)n1-c1ccccc1	-5	-6	-1	1	21197*	-4
CCOC(CCNC(=O)CCC(=O)Nc1ccc2nc(N3CCN(C)CC3)cc(C)c2c1)OCC	-1	19	6	-14	3045	5
OC(c1cccc(Cl)c1)c1nc(/C=C/c2ccc(C(F)(F)F)cc2)cs1 (stereo not drawn)	-1	2	3	0	3362	-12
CCc1cc(-c2n[nH]c(=S)n2-c2cccc(C)c2)cs1	11	5	3	-9	18843*	11
CCc1ccc(C(=O)NCc2cccs2)s1	1	0	0	-2	11231	-2
CC(=O)c1c(C)[nH]c(C(=O)OCc2csc(CC(=O)Nc3ccccc3C)n2)c1C	0	-3	-1	-6	3544	4
CN(C)c1ccc(/C=[N+](\[O-])C2SC(=S)N(C)C2(C)C)cc1 (stereo not drawn)	2	-3	34*	-1	4085	9
O=C1CC(=O)N(CCc2ccccc2)C(=O)N1CCc1ccccc1	2	-1	5	-2	22637*	-3
CCCOc1ccc(C2C(=O)N(C3CCCCC3)CC(=O)N2CCCOCC)cc1OC (stereo not drawn)	1	3	3	-4	22919*	-1
O=S1(=O)CC2(N3CCOCC3)CCCCC21 (stereo not drawn)	2	5	-4	-2	19624*	1
Cc1nc(N)ncc1-c1ccc2c(c1)OCO2	-1	2	6	3	3616	6
COc1cc(CO)ccc1Oc1nnnn1-c1ccc(C(N)=O)cc1	10	4	1	-8	16480*	15
CCOC(=O)c1cc2c(C)n(-c3ccc(C)cc3)c(C)c2ccc1=O	1	1	19	-2	22981*	-2
COc1ccccc1-c1coc2c(CN3CCC(C)CC3)c(O)ccc2c1=O	.	149*	27	.	.	.
COc1cccc(OC)c1C(=O)Nc1ccc2c(c1)OCCO2	-4	-1	-7	-1	25227*	-5
SMILES	BoNT-A LC inh2	Mtb FBA inh	GDH-TPI inh	Anthrax LF inh2	Bead autofluor	BoNT F protease
COC(=O)COc1ccc(/C=C2/SC(=O)N(CC(=O)N3CCCC3)C2=O)cc1Br	0	-3	36*	-1	3862	-3
CCc1cc(=O)oc2c(C)c(O)c(CN3CCCCC3)cc12	0	+	32*	-14	6080	-7
O=C(Oc1ccc(-c2ccccc2)cc1)N1CCOCC1	?	4	0	0	21166*	-2
CCOC(=O)COc1c(Cl)cc(C2NC(=S)NC(c3ccccc3)=C2C(C)=O)cc1OCC (stereo not drawn)	0	2	1	-1	1979	1
CNc1nnc(-c2ccncc2)s1	-1	145*	16	0	16766*	0
CCOC(=O)c1ccc(NC(=S)NCCCN2CCCCC2)cc1	?	1	-1	0	22858*	0
O=C(O)c1ccc(/C=N/NC(=O)c2ccc3c(c2)OCCO3)cc1	0	-2	28	-2	5724	-5
O=C(CSc1nc2ccccc2s1)N/N=C/c1ccco1	-1	0	6	-2	2121	-18
COc1cccc(CCNS(=O)(=O)CCNC(=O)c2cccc(OC)c2)c1	-6	0	0	-6	5595	-12
COCCCNC(=O)c1ccc(N2CCCC2)c(NS(=O)(=O)c2ccc(C)cc2)c1	-3	3	4	1	24938*	-6
Cc1ccc2nc(-c3ccncc3)cc(-c3ccccc3)c2c1	-1	7	11	-2	7980	-9
CCn1c(=O)c(=O)[nH]c2cc(C(=O)NC3CCCc4ccccc43)ccc21 (stereo not drawn)	?	5	31*	?	?	?
CC(C)(C)c1nnc(NC(=O)C2CCN(c3ncccn3)CC2)s1	-3	0	-6	1	21096*	-3
O=S1(=O)CC2(N3CCOCC3)CCCCCCC21 (stereo not drawn)	-2	1	5	0	23822*	-1
c1ccc2c(c1)-c1nc3ccccc3cc1C2N1CCCCC1 (stereo not drawn)	0	-2	25	-3	3814	-11
O=C(/C=C/Nc1cccc(C(F)(F)F)c1)c1ccc(Oc2ncccn2)cc1	-1	-1	32*	-1	2627	-4
CC(=O)C1=C(O)C(=O)N(Cc2ccccc2)C1c1cccs1 (stereo not drawn)	0	1	31*	-1	3516	-4
CC(=O)N1CCc2cc(NC(=O)C3(C)CCN3Cc3ccc(C(C)C)cc3)ccc21 (stereo not drawn)	0	0	12	-4	3705	-6
CCOC(=O)C1CCN(S(=O)(=O)c2ccc(C(C)(C)C)cc2)CC1	-1	-3	-4	-6	3917	0
CC1(C)Cc2c(sc3c2c(=O)n(-c2ccc(Cl)cc2)c(=O)n3CC(N)=O)CO1	1	1	2	21	4544	?
O=C(CSc1ccccn1)Nc1ccc(Br)cn1	0	-2	8	1	2656	1
COc1ccc(C(=O)COC(=O)c2cc(=O)c3ccccc3o2)cc1	0	-1	9	-3	2680	0
Cc1cc(=O)[nH]c(SCc2cccc(Br)c2)n1	1	1	16	-1	2170	3
O=C(NCc1ccccn1)Nc1cccc(NC(=O)NCc2ccccn2)c1	-2	-2	12	0	22604*	-3
N#C/C(=C\c1ccco1)Sc1nc2ccccc2s1	0	-9	27	-2	23761*	-1
